This passage reports inhibition results from ChEMBL document CHEMBL1961873, “Compounds: GSK PKIS; Assays: Nanosyn kinase panel” (2012).

Assay [1] deals with Sphingosine kinase 1 (Homo sapiens) (UniProt Q9NYA1). The settings on record: at 1 µM.
In assay [2] the target is T1, Sphingosine kinase 2 (Homo sapiens) (UniProt Q9NRA0).
T1 sequence (whole entry): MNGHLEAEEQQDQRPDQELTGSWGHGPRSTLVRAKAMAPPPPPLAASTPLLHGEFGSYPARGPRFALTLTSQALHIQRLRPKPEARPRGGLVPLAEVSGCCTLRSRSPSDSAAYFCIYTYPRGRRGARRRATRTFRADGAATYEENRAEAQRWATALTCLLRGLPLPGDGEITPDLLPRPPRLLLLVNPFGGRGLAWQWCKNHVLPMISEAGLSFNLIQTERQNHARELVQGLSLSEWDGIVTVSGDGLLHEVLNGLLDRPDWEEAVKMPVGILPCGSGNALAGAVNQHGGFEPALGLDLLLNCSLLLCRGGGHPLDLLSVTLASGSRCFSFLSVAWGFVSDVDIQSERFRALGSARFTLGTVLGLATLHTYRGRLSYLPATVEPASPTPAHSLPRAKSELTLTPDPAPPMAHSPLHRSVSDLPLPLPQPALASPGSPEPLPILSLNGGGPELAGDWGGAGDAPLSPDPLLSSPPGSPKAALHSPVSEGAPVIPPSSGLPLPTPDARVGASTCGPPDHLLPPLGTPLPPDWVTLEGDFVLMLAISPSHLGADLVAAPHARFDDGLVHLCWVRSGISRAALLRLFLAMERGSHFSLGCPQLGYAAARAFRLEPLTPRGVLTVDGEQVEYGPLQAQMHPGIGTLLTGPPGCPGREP
Conditions: at 0.1 µM.

Assay [3] has as its target T1, Sphingosine kinase 2 (Homo sapiens). The settings on record: at 1 µM.
For assay [4], the target named is Casein kinase II subunit alpha (Homo sapiens) (UniProt P68400). The settings on record: at 0.1 µM.
Sequence of Casein kinase II subunit alpha (Homo sapiens) (P68400 whole entry, looked up): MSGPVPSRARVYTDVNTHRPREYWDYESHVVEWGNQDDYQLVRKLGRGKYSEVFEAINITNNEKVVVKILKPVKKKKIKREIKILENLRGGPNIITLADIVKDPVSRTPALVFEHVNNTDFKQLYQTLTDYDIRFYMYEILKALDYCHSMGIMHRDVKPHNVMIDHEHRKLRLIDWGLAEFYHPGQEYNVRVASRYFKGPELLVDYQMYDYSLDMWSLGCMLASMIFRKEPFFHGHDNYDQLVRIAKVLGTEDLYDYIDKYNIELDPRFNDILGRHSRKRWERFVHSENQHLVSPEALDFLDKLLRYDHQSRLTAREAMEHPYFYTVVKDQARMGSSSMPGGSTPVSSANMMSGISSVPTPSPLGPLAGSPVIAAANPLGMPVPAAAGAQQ
For assay [5] the target is unchanged. The settings on record: at 1 µM.
In assay [6] the target is T2, Inhibitor of nuclear factor kappa-B kinase subunit alpha (Homo sapiens) (UniProt O15111).
T2 sequence (whole entry): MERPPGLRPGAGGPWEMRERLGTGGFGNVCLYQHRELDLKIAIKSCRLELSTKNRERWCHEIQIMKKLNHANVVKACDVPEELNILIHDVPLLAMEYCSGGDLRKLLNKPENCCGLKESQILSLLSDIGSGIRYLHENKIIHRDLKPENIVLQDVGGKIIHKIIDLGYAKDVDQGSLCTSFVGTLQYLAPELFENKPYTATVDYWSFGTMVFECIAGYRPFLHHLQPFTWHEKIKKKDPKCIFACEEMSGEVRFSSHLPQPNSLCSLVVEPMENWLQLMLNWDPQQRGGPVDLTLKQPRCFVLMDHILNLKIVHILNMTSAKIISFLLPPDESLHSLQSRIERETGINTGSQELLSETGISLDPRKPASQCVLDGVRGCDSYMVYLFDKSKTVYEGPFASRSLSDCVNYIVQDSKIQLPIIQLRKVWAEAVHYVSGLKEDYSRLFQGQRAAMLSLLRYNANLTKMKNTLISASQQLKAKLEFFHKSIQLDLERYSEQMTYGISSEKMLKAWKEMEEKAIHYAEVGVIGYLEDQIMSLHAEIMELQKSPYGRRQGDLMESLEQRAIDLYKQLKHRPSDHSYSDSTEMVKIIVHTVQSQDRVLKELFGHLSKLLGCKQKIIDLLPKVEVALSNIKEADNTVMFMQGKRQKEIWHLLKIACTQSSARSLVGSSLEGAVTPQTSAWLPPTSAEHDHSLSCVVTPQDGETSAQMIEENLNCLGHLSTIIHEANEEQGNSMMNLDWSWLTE
Conditions: at 0.1 µM.

Assay [7] concerns the target T2, Inhibitor of nuclear factor kappa-B kinase subunit alpha (Homo sapiens). Conditions: at 1 µM.
Assay [8] concerns the target T3, Inhibitor of nuclear factor kappa-B kinase subunit beta (Homo sapiens) (UniProt O14920).
T3 sequence (whole entry): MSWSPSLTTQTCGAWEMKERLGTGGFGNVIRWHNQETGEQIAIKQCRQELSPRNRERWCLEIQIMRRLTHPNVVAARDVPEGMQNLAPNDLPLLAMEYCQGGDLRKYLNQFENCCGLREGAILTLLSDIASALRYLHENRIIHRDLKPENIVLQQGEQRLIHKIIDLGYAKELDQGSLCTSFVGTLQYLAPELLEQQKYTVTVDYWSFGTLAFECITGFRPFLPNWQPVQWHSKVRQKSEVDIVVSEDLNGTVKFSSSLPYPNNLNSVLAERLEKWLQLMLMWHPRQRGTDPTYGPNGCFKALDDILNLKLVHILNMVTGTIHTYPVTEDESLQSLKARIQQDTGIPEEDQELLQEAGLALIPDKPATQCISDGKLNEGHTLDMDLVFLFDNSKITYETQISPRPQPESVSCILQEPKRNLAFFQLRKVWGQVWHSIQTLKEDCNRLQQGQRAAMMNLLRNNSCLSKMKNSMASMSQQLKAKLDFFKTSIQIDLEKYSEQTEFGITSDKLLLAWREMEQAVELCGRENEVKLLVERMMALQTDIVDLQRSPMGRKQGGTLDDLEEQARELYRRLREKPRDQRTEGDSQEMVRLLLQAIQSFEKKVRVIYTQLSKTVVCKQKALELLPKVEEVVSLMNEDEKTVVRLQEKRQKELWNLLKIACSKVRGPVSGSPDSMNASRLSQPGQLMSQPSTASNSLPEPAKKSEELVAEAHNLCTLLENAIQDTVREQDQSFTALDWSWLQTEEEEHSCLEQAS
The settings on record: at 0.1 µM.

In assay [9] the target is T3, Inhibitor of nuclear factor kappa-B kinase subunit beta (Homo sapiens). The settings on record: at 1 µM.
For assay [10], the target named is T4, Inhibitor of nuclear factor kappa-B kinase subunit epsilon (Homo sapiens) (UniProt Q14164).
T4 sequence (whole entry): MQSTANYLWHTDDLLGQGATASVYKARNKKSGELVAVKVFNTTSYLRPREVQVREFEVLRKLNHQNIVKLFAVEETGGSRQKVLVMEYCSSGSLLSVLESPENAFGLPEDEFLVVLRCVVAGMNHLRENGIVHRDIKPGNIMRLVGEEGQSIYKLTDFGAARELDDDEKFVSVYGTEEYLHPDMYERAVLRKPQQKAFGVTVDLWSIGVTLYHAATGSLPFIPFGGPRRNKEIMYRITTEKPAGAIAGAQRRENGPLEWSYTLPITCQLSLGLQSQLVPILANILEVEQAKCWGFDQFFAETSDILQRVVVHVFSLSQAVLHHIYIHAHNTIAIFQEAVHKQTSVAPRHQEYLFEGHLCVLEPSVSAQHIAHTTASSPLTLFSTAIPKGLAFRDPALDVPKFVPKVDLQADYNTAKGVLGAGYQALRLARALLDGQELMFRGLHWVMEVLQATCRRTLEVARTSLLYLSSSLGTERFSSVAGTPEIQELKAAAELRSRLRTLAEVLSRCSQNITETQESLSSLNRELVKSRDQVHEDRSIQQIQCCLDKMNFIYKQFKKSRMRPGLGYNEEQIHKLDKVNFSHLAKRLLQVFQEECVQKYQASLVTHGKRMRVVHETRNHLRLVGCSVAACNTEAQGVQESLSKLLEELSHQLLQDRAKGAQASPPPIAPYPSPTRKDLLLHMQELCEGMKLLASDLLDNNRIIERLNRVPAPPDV
Conditions: at 0.1 µM.

The target of assay [11] is T4, Inhibitor of nuclear factor kappa-B kinase subunit epsilon (Homo sapiens). Conditions: at 1 µM.
The target in assay [12] is T5, Serine/threonine-protein kinase Nek1 (Homo sapiens) (UniProt Q96PY6).
T5 sequence (whole entry): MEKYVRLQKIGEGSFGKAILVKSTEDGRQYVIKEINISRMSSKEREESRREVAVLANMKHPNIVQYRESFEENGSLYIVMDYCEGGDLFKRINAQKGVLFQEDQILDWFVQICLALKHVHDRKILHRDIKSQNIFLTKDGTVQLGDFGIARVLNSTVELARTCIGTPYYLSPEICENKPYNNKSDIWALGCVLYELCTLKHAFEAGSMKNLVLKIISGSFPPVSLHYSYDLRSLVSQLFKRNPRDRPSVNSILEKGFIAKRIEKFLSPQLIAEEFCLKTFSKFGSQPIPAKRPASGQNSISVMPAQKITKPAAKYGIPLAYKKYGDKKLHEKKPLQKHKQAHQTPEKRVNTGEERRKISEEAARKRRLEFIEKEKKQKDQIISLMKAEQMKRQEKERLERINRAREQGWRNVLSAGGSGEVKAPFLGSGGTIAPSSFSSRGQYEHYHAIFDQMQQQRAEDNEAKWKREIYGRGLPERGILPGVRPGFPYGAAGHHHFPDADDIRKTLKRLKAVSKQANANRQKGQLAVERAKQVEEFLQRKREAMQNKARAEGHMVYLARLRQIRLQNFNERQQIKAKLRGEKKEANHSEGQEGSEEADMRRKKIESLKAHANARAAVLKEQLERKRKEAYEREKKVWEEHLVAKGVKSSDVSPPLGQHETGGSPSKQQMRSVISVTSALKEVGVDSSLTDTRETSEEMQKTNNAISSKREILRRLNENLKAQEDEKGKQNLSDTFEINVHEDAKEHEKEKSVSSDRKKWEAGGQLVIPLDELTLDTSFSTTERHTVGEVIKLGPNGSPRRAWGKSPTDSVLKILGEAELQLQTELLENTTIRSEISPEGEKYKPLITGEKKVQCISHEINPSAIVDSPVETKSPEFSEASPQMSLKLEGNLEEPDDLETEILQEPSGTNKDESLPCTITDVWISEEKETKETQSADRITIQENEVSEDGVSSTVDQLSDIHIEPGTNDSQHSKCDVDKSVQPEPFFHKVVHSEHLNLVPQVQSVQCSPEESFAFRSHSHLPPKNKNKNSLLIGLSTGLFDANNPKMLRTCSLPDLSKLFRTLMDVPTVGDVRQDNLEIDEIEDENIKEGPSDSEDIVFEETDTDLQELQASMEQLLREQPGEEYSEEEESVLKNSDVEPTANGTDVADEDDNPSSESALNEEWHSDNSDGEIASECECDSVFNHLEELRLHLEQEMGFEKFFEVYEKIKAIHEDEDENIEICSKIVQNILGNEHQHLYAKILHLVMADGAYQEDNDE
The settings on record: at 0.1 µM.

Assay [13] addresses T5, Serine/threonine-protein kinase Nek1 (Homo sapiens). Conditions: at 1 µM.
The target in assay [14] is T6, Serine/threonine-protein kinase Nek2 (Homo sapiens) (UniProt P51955).
T6 sequence (whole entry): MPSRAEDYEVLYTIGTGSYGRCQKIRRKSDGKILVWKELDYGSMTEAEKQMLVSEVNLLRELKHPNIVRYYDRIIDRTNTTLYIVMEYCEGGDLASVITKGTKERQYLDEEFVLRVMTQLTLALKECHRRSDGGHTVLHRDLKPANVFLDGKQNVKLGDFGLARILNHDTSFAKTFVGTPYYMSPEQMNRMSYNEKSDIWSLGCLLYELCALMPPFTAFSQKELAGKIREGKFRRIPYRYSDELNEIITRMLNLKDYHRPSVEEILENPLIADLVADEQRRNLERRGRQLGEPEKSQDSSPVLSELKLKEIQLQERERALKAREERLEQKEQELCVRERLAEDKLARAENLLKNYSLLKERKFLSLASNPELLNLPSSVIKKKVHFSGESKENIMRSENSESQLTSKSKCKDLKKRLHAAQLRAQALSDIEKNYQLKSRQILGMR
The settings on record: at 0.1 µM.

The target of assay [15] is T6, Serine/threonine-protein kinase Nek2 (Homo sapiens). The settings on record: at 1 µM.
The target of assay [16] is Serine/threonine-protein kinase Nek6 (Homo sapiens) (UniProt Q9HC98). Conditions: at 0.1 µM.
Sequence of Serine/threonine-protein kinase Nek6 (Homo sapiens) (Q9HC98 whole entry): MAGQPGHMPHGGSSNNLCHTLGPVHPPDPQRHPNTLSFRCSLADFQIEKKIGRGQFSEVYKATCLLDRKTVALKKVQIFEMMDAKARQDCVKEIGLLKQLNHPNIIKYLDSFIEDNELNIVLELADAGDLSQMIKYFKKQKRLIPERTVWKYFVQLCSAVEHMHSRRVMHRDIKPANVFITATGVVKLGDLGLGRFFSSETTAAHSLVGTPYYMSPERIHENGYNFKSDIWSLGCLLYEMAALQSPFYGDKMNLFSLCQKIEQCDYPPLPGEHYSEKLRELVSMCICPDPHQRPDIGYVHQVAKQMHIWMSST
The target is the same in assay [17]. Conditions: at 1 µM.
Assay [18] deals with Serine/threonine-protein kinase Nek7 (Homo sapiens) (UniProt Q8TDX7). The settings on record: at 0.1 µM.
Sequence of Serine/threonine-protein kinase Nek7 (Homo sapiens) (Q8TDX7 whole entry, looked up): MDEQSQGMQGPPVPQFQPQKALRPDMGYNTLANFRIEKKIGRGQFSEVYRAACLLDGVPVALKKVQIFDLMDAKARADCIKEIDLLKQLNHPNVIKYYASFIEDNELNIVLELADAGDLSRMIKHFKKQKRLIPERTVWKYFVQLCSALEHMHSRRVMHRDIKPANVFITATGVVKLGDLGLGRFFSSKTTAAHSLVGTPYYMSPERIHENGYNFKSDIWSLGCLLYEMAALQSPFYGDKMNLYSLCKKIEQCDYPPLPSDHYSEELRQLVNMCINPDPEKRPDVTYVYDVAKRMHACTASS
Assay [19] has the same target. Conditions: at 1 µM.
The target of assay [20] is T7, Serine/threonine-protein kinase Nek9 (Homo sapiens) (UniProt Q8TD19).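 Further: reported value is the mean percent inhibition of NEK9.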
T7 sequence (whole entry): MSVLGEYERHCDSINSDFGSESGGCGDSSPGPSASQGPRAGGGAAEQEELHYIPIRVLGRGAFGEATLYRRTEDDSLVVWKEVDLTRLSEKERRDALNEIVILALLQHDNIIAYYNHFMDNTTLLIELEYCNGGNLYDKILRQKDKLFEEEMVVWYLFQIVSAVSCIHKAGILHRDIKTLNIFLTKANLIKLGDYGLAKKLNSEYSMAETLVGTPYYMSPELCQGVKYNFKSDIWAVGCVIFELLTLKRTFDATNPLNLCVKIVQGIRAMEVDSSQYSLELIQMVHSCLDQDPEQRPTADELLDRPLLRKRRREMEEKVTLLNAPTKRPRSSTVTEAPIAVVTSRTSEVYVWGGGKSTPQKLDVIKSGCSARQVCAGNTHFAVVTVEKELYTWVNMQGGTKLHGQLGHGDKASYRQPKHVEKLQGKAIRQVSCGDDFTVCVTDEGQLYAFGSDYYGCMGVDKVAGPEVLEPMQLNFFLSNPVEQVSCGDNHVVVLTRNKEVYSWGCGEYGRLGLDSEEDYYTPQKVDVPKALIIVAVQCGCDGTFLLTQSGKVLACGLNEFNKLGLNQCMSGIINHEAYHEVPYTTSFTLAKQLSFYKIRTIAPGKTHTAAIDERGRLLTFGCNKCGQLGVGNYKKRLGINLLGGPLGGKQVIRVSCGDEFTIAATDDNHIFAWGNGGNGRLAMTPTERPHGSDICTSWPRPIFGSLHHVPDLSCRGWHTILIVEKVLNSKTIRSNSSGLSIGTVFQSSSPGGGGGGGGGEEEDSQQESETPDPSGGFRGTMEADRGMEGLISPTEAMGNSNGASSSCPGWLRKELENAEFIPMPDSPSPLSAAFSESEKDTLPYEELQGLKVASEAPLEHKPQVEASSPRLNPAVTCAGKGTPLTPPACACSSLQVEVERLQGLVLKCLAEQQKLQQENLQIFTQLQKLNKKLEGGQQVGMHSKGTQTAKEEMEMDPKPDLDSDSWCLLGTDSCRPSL
The settings on record: at 0.1 µM.

Sequence of Sphingosine kinase 1 (Homo sapiens) (Q9NYA1 whole entry): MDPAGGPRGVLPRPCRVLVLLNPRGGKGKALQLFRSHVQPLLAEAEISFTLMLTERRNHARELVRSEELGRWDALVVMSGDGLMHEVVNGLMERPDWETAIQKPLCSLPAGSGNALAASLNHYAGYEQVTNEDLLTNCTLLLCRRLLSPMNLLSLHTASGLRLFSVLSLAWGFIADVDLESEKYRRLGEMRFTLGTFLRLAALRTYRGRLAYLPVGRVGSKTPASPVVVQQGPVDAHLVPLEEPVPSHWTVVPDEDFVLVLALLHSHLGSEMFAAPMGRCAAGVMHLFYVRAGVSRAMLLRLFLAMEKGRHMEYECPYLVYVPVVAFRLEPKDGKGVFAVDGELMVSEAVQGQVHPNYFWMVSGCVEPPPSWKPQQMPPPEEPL

As to `COc1cc(C)c(N(C)C(=O)CN(C)C)cc1Nc1nc(Nc2cccc(F)c2C(N)=O)c2cc[nH]c2n1`, the inhibition (commonly the drop in the measured response relative to a control, in per cent) in assay [1] is -0.02%; in assay [2], 0.91%; in assay [3], -0.35%; in assay [4], 0.17%; in assay [5], 4.3%; in assay [6], 3.63%. Besides, the inhibition in [7] is 1.85%; in assay [8] it was 2.96%; in assay [9], -0.54%; in assay [10], 1.26%; in assay [11], 0.91%; in assay [12], 1.9%. Further, the inhibition was 1.66% in assay [13]; 3.24% in assay [14]; 3.64% in [15]; 1.26% in assay [16]; -1.46% in assay [17]; 3.13% in assay [18]. The figures for the inhibition in assay [19] and in assay [20] were 2.22% and 5.24%, respectively.
